Targets with a hit are over-represented here; the source holds about 7,900 in all. About 0.6% of all pairs of compound and target were hits. A number with no mark means an inactive call.

Sequence of UniProt Q13464 (Q13464 whole entry, looked up): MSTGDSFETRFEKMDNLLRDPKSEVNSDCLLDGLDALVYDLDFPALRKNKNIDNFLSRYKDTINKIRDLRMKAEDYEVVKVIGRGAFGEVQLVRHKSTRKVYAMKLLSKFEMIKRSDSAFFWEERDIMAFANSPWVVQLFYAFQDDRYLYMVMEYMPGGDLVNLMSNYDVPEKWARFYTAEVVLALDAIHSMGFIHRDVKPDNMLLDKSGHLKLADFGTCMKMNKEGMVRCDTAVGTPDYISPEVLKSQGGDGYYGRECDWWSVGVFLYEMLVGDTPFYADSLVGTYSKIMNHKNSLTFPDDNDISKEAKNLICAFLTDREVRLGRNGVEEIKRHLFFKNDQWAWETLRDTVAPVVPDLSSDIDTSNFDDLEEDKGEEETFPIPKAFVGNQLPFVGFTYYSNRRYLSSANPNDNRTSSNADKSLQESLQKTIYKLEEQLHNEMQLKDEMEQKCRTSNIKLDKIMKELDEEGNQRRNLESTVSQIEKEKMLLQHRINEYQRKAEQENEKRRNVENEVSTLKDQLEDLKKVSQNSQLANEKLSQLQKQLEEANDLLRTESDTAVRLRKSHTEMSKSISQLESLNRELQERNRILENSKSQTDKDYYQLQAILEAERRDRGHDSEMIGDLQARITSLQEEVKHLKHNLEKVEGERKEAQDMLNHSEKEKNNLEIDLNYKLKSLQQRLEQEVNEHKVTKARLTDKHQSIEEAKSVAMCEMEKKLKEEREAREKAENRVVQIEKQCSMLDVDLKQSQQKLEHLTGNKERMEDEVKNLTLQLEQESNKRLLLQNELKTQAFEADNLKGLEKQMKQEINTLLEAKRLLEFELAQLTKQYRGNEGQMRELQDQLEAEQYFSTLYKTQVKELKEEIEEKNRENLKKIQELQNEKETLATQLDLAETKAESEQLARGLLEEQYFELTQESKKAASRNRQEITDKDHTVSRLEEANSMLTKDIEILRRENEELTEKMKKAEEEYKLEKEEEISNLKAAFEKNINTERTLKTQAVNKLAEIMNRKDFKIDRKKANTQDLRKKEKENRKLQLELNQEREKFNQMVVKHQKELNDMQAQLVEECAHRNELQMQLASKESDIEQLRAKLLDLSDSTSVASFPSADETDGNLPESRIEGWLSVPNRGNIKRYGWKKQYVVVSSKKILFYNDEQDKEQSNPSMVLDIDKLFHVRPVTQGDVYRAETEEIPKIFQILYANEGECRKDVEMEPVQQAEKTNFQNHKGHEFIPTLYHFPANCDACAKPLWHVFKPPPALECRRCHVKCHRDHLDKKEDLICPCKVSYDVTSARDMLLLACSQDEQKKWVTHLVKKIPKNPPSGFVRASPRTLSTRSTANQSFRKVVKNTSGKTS
Sequence of UniProt P18754 (P18754 whole entry, looked up): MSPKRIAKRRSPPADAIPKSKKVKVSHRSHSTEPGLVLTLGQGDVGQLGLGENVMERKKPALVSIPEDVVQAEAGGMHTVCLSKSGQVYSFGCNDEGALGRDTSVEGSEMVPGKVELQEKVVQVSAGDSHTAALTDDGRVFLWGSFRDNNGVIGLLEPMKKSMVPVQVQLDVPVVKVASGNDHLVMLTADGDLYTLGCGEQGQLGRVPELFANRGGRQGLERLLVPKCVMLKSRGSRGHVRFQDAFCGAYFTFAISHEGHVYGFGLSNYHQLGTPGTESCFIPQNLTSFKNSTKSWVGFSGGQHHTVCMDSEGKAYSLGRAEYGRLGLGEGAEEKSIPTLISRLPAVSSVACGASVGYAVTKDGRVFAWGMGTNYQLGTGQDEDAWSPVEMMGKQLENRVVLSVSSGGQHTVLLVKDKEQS
Sequence of UniProt Q8IZE3 (Q8IZE3 whole entry, looked up): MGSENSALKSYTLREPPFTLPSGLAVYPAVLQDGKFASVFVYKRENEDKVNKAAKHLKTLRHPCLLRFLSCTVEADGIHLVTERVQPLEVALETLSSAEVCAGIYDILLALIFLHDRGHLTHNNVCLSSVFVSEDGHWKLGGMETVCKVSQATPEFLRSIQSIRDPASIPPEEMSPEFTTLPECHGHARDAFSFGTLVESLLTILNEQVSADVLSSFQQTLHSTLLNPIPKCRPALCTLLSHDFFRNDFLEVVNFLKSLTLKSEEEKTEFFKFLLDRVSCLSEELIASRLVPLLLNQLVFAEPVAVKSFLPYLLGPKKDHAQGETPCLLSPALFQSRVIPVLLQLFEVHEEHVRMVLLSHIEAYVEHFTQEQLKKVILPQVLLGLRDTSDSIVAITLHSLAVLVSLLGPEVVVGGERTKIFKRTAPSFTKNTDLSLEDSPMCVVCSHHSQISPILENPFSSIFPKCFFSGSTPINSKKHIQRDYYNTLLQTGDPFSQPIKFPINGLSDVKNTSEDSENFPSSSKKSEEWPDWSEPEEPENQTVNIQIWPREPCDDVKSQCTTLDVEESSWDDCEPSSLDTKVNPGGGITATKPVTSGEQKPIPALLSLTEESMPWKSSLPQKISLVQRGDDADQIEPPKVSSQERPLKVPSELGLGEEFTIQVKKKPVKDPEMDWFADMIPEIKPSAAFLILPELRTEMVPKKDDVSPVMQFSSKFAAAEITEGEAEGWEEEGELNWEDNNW
Sequence of UniProt Q5RL73 (Q5RL73 whole entry, looked up): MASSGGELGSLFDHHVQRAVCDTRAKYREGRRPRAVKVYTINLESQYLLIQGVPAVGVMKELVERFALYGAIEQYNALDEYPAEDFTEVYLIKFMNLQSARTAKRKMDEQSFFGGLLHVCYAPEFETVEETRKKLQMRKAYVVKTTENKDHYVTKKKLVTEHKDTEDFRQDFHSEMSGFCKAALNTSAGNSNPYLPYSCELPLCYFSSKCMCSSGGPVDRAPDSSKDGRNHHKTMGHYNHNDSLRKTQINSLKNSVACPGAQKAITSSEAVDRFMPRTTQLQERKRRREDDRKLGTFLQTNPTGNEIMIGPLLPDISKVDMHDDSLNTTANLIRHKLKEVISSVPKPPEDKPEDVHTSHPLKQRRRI
Sequence of UniProt O43665 (O43665 whole entry, looked up): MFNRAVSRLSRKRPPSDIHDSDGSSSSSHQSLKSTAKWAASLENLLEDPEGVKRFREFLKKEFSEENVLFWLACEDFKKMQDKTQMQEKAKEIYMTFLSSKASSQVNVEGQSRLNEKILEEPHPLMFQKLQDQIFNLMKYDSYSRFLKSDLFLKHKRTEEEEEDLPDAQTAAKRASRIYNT
Sequence of UniProt Q04864 (Q04864 whole entry, looked up): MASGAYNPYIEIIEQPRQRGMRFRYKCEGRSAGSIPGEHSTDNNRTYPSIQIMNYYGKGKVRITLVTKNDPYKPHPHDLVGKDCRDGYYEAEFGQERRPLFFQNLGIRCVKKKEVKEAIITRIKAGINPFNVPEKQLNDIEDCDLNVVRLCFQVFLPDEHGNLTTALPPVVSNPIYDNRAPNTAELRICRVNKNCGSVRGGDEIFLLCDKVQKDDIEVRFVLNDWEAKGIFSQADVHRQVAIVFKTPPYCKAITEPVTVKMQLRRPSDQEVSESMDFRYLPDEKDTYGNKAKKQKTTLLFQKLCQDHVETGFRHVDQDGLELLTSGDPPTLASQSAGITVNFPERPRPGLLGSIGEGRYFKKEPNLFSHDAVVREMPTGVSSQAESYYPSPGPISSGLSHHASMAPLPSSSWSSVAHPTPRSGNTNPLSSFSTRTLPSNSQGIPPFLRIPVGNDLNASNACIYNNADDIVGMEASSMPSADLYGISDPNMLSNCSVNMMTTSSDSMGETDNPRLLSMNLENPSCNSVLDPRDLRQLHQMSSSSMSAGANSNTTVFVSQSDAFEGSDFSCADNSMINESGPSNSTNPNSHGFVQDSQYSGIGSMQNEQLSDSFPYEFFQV
Sequence of UniProt Q5VZM2 (Q5VZM2 whole entry, looked up): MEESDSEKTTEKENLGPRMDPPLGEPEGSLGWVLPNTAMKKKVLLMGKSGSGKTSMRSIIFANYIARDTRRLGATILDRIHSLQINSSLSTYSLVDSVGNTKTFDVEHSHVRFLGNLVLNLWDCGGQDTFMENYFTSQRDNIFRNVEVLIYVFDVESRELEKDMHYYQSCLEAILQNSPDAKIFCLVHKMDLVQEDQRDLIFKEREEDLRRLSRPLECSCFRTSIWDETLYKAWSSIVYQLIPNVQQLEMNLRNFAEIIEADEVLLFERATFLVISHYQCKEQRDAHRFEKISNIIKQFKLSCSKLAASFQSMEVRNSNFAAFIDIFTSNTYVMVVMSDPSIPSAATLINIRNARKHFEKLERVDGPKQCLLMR
Sequence of UniProt Q9BUV8 (Q9BUV8 whole entry, looked up): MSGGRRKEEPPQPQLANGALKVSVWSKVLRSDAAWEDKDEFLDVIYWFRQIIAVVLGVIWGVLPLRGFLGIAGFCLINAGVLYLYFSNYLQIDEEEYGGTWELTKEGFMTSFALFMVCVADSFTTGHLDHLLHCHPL
Sequence of UniProt Q92696 (Q92696 whole entry, looked up): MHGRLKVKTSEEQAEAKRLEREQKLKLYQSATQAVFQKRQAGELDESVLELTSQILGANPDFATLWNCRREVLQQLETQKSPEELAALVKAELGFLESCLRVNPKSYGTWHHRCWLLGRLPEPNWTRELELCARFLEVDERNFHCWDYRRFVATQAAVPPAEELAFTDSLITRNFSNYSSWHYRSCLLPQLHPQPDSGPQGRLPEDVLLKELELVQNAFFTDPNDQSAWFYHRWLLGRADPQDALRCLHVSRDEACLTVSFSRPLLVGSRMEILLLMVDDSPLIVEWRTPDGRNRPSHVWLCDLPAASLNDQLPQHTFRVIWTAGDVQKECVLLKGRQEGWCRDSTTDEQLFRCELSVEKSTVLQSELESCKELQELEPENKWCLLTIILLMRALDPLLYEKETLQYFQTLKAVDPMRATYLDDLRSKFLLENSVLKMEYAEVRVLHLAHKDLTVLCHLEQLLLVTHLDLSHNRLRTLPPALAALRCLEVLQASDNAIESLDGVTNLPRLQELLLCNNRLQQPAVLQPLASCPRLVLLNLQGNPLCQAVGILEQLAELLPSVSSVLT
Sequence of UniProt Q99643 (Q99643 whole entry, looked up): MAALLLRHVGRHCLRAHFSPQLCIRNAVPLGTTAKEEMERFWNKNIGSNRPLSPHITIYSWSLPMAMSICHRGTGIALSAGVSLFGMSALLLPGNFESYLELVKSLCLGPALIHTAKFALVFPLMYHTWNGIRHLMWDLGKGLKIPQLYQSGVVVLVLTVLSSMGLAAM

Compound in the first experiment: CC(=O)c1cnc2ccc(-c3cc(Cl)c(O)c(Cl)c3)nc2c1N[C@H]1CC[C@H](CN(C)C)CC1
Briefly: log2 fold change, soluble protein after heating vs DMSO (PISA); higher = thermal stabilisation; K562 cells, 10 uM, 30 min; active = over 0.2 and 3.5 SD of the protein, either way, in both replicates (recomputed). The method, boiled down: (§1)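 For each measurement, 10 μM compound was applied for 30 min to K562 cells at 2×10^6 cells/mL. Aliquots were heated for 3 min across 48°C-58°C, pooled, and extracted in PBS with 0.5% NP-40 at 4°C; the supernatant after 21,000xg for 90 min was soluble protein. This was quantified by TMTpro 16plex LC-MS/MS with channel sums equalised, and thermal stability was reported relative to control samples from duplicates, on a log2 fold-change scale.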
As to RPS3 (UniProt P23396), the log2 fold change is 0.051.
The same measure, in the same setting: then SDHC (UniProt Q99643), with 0.025; and REL (UniProt Q04864), with -0.017; and SERINC1 (UniProt Q9NRX5), with 0.
On to RPS9 (UniProt P46781), for which the log2 fold change is 0.108.
Same read-out and setting: then RPS27A (UniProt P62979), with 0.054.
On the same count and under the same terms, then RPS18 (UniProt P62269), with 0.052; and RBM33 (UniProt Q96EV2), with -0.063.
With SEC23IP (UniProt Q9Y6Y8), the log2 fold change is -0.048.
The same measure, in the same setting: with RRAGB (UniProt Q5VZM2) the figure was 0.08; with RPS16 (UniProt P62249), 0.054; with RPS4X (UniProt P62701), 0.126.
On to RABGGTA (UniProt Q92696), for which the log2 fold change is -0.02.
RSL1D1 (UniProt O76021): the log2 fold change was 0.22.
On to ROR2 (UniProt Q01974), for which the log2 fold change was -0.72 (active).
For SEC16A isoform 5 (UniProt O15027), the log2 fold change was -0.069.
Still for that read-out and setting: with RETSAT (UniProt Q6NUM9) the figure was 0.01; with RAB5C isoform 2 (UniProt P51148), 0.039; with RSF1 (UniProt Q96T23), 0.043.
On to SCAMP2 (UniProt H3BUB6), for which the log2 fold change is -0.171.
The same measure, in the same setting: then RSRC2 (UniProt Q7L4I2), with -0.284 (active); and RAB5IF isoform 5 (UniProt Q9BUV8), with 0.048.
Turning to RGS10 (UniProt O43665), the log2 fold change is -0.024.
ROCK1 (UniProt Q13464): the log2 fold change was 0.015.
The same measure, in the same setting: with SCYL3 isoform 2 (UniProt Q8IZE3) the figure was -0.002; with SCAF11 (UniProt Q99590), 0.714 (active); with RCC1 isoform 2 (UniProt P18754), -0.14.
As to RPS6KA2 isoform 2 (UniProt Q15349), the log2 fold change is -0.178.
Still for that read-out and setting: then RNASET2 (UniProt O00584), with 0; and RBM48 isoform 2 (UniProt Q5RL73), with -0.018.
On to RPS3A (UniProt P61247), for which the log2 fold change was 0.072.
With RRP9 (UniProt O43818), the log2 fold change is -0.062.
On to SASH1 (UniProt O94885), for which the log2 fold change is -0.097.
RIPK1 (UniProt Q13546): the log2 fold change was -0.201.

Compound in another experiment: CC(C)(C)Cn1c(N)nc2ccc(-c3[nH]c(C(C)(C)C)nc3-c3ccc(F)cc3)nc21 [ralimetinib]
The experiment is described as above. The procedure, abridged: as §1
For the target RPS3 (UniProt P23396), the log2 fold change is 0.034.
Take SDHC (UniProt Q99643): the log2 fold change is -0.055.
As to REL (UniProt Q04864), the log2 fold change is 0.037.
With SERINC1 (UniProt Q9NRX5), the log2 fold change is -0.106.
Same read-out and setting: then RPS9 (UniProt P46781), with 0.125; and RPS27A (UniProt P62979), with 0.082; and RPS18 (UniProt P62269), with 0.055.
For the target RBM33 (UniProt Q96EV2), the log2 fold change was 0.014.
On the same count and under the same terms, with SEC23IP (UniProt Q9Y6Y8) the figure was -0.004.
On the same count and under the same terms, then RRAGB (UniProt Q5VZM2), with 0.002; and RPS16 (UniProt P62249), with 0.032; and RPS4X (UniProt P62701), with 0.106.
RABGGTA (UniProt Q92696): the log2 fold change is -0.038.
Consider RSL1D1 (UniProt O76021), for which the log2 fold change is 0.105.
On the same count and under the same terms, with ROR2 (UniProt Q01974) the figure was 0.045.
Same read-out and setting: then SEC16A isoform 5 (UniProt O15027), with 0.172; and RETSAT (UniProt Q6NUM9), with 0.012; and RAB5C isoform 2 (UniProt P51148), with 0.027.
As to RSF1 (UniProt Q96T23), the log2 fold change was 0.019.
For SCAMP2 (UniProt H3BUB6), the log2 fold change is -0.278.
Still for that read-out and setting: then RSRC2 (UniProt Q7L4I2), with 0.012; and RAB5IF isoform 5 (UniProt Q9BUV8), with 0.3.
For the target RGS10 (UniProt O43665), the log2 fold change was 0.026.
On the same count and under the same terms, with ROCK1 (UniProt Q13464) the figure was 0.031; with SCYL3 isoform 2 (UniProt Q8IZE3), -0.043.
On the same count and under the same terms, with SCAF11 (UniProt Q99590) the figure was 0.166.
Still for that read-out and setting: with RCC1 isoform 2 (UniProt P18754) the figure was 0; with RPS6KA2 isoform 2 (UniProt Q15349), -0.492 (active); with RNASET2 (UniProt O00584), -0.082.
RBM48 isoform 2 (UniProt Q5RL73): the log2 fold change was 0.004.
As to RPS3A (UniProt P61247), the log2 fold change is 0.053.
As for RRP9 (UniProt O43818), the log2 fold change is 0.014.
On the same count and under the same terms, with SASH1 (UniProt O94885) the figure was -0.138; with RIPK1 (UniProt Q13546), 0.195.

Compound in a further experiment: CC(C)(O)CC(=O)NCCn1ccc2ncnc(Nc3ccc(Oc4cccc(C(F)(F)F)c4)c(Cl)c3)c21
The experiment is described as above. The method, boiled down:
as §1
On to RPS3 (UniProt P23396), for which the log2 fold change is 0.005.
Still for that read-out and setting: with SDHC (UniProt Q99643) the figure was -0.185.
Same read-out and setting: then REL (UniProt Q04864), with -0.093.
On the same count and under the same terms, with SERINC1 (UniProt Q9NRX5) the figure was -0.235.
Consider RPS9 (UniProt P46781), for which the log2 fold change is 0.047.
For RPS27A (UniProt P62979), the log2 fold change is 0.216.
As for RPS18 (UniProt P62269), the log2 fold change was 0.06.
The same measure, in the same setting: then RBM33 (UniProt Q96EV2), with 0.046; and SEC23IP (UniProt Q9Y6Y8), with -0.119; and RRAGB (UniProt Q5VZM2), with -0.012.
Still for that read-out and setting: with RPS16 (UniProt P62249) the figure was 0.011; with RPS4X (UniProt P62701), 0.003.
For the target RABGGTA (UniProt Q92696), the log2 fold change is -0.021.
Regarding RSL1D1 (UniProt O76021), the log2 fold change was 0.212.
Regarding ROR2 (UniProt Q01974), the log2 fold change was -0.058.
Turning to SEC16A isoform 5 (UniProt O15027), the log2 fold change was -0.177.
On the same count and under the same terms, then RETSAT (UniProt Q6NUM9), with 0.178; and RAB5C isoform 2 (UniProt P51148), with -0.012; and RSF1 (UniProt Q96T23), with -0.175.
The same measure, in the same setting: then SCAMP2 (UniProt H3BUB6), with 0.102; and RSRC2 (UniProt Q7L4I2), with -0.033.
The same measure, in the same setting: with RAB5IF isoform 5 (UniProt Q9BUV8) the figure was 0.021; with RGS10 (UniProt O43665), -0.025; with ROCK1 (UniProt Q13464), -0.079.
With SCYL3 isoform 2 (UniProt Q8IZE3), the log2 fold change was -0.063.
Still for that read-out and setting: then SCAF11 (UniProt Q99590), with -0.084; and RCC1 isoform 2 (UniProt P18754), with -0.16; and RPS6KA2 isoform 2 (UniProt Q15349), with -0.082.
The same measure, in the same setting: with RNASET2 (UniProt O00584) the figure was 0.029; with RBM48 isoform 2 (UniProt Q5RL73), 0.004; with RPS3A (UniProt P61247), 0.069.
On to RRP9 (UniProt O43818), for which the log2 fold change is 0.133.
On the same count and under the same terms, then SASH1 (UniProt O94885), with 0.002; and RIPK1 (UniProt Q13546), with -0.023.

Source of the values: the supplement of paper PMC10849652.
